From PubChem
Hits are enriched below; roughly 2.2% of the tested compounds scored in any of these assays.
IEC-6 tox = kills IEC-6 intestinal cells in KLF5 counter-screen. IEC-6 cytotoxicity, luminescence viability. inhibition, % at 5 µM. 290,000 compounds, 0.78% hits;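 also: 0% = plate median of test compound wells and 100% = cytotoxic reference compound wells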
KLF5 inh = suppresses KLF5 promoter-driven expression. 290,000 compounds, 0.23% hits. inhibition, % at 5 µM. DLD-1 KLF5 promoter-luciferase reporter, luminescence;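 active = inhibition above a per-plate limit of that plate's mean compound inhibition plus 3 SD, cut at about 60% in these data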;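 also: 0% = DMSO wells and 100% = LY294002 at 200 µM; higher means less KLF5 promoter-driven luciferase light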
aSyn 5UTR inh = 5' untranslated region of α-synuclein, MLPCN primary screen; inhibition, % (tested at 7.5 µM); 300,000 compounds, 0.82% hits; alpha-synuclein 5'UTR reporter, inhibitor activity; in the data active = inhibition above about 60%;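 also: H4 neuroglioblastoma cells stably carrying SNCA 5'UTR luciferase fusion; 0% = DMSO wells and 100% = positive control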
BaF3 tox = parental Ba/F3 viability inhibition as JAK2V617F counter-screen. CellTiter-Glo ATP luminescence. inhibition, % at 5.6 µM. 220,000 compounds, 1.1% hits. AID 1486;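 active = inhibition above a per-campaign cutoff, the mean inhibition of all tested compounds plus 3 SD, cut at about 27% in these data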;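 also: 0% = DMSO wells and 100% = JAK Inhibitor I control wells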
APP transl inh = APP translation inhibition. SH-SY5Y APP 5'UTR-luciferase reporter, luminescence. inhibition, % at 2 µM. 190,000 compounds, 0.82% hits. AID 1285;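 active = inhibition above a set limit, derived from the sample mean plus 3 SD, cut at about 45% in these data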
Ba/F3 V617F tox = loss of viability in JAK2V617F-driven Ba/F3 cells. inhibition, % at 5.6 µM. AID 1446. 220,000 compounds, 1.1% hits. Ba/F3 EpoR-JAK2V617F viability, ATP luminescence;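 active = inhibition above the campaign mean plus 3 SD over all tested compounds, cut at about 24% in these data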;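 also: cytokine-independent growth of Ba/F3 cells driven by EpoR plus mutant JAK2; 0% = DMSO-treated cells and 100% = JAK inhibitor I control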
IEC-6 cytotox cf = IEC-6 cytotoxicity, confirmation assay | shares compounds with IEC-6 tox | 1,900 compounds, 63% hits | IEC-6 rat intestinal epithelial viability, luminescence | inhibition, % at 5 µM;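 also: 0% = vehicle and 100% = reference cytotoxic drug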
An asterisk follows results filed as active; nt = no result given. Rule as the data show it, unless noted: active = inhibition above about 22%; inactive = the rest.

SMILES | IEC-6 tox | KLF5 inh | aSyn 5UTR inh | BaF3 tox | APP transl inh | Ba/F3 V617F tox | IEC-6 cytotox cf
O=C(Nc1cccs1)Nc1ccccc1Cl | 8 | -21 | -71 | 3 | -26 | -1 | nt
CN(C)CC(CCC(CN(C)C)C(O)(c1ccccc1)c1ccccc1)C(O)(c1ccccc1)c1ccccc1 (configuration not stated) | 45* | 2 | 101* | nt | nt | nt | 42*
Cc1noc(C)c1COc1cccc(C(=O)OCC(=O)N2CC(=O)Nc3ccccc32)c1 | 79* | 17 | 65* | 3 | 93* | 4 | 43*
Clc1cccc(Cl)c1/C=C/c1ccn[nH]1 | 27* | -59 | -232 | nt | nt | nt | 9
Cc1cccc2c1N(CCOc1ccccc1Cl)C(=O)C2=O | 50* | -8 | 19 | 11 | 8 | 19 | 21
COc1ccccc1NC(=O)C(C)OC(=O)CCC1CCCCC1 (configuration not stated) | -5 | -5 | -8 | nt | nt | nt | nt
COc1ccc(C(=O)C(CCC(CNC(C)(C)C)C(=O)c2ccc(OC)cc2)CNC(C)(C)C)cc1 (configuration not stated) | 71* | -3 | 65* | 101* | 97* | 102* | 60*
Cc1cc(C(=O)NNc2ccc(Cl)cc2)no1 | 45* | 25 | -16 | 1 | nt | -4 | -4
N#C/C(=C/c1ccc(N2CCCCCC2)o1)c1ccc(Cl)cc1 | 1 | 7 | -299 | -1 | -6 | 1 | nt
O=C(O)c1ccc2nc(-c3ccco3)c(-c3ccco3)nc2c1 | -25 | 16 | 2 | -3 | 1 | -3 | nt
CCCCCN(C(=O)CCC(=O)OC(C)C(=O)NC1CCCCC1)c1c(N)n(CCCC)c(=O)[nH]c1=O (configuration not stated) | nt | nt | -9 | nt | nt | nt | nt
Cc1ccc(S(=O)(=O)Oc2ccccc2/C=N/N=C(N)N)cc1 | 2 | 3 | -18 | 4 | 20 | 2 | nt
COc1ccc(NS(=O)(=O)c2ccc(-c3cnc(C4CC4)o3)cc2)cc1OC | 50* | 36 | 41 | nt | nt | nt | 39*
CC(=O)c1c2c3c(c(Br)ccc3n(C)c1=O)C(=O)c1ccccc1-2 | 44* | -19 | -17 | nt | nt | nt | -4
CCN1/C(=C/c2ccc3cc(C)ccc3[n+]2CC)Sc2cc(C)ccc21 | 35* | 17 | nt | 85* | 63* | 99* | 34*
COc1cc(C(=O)Nc2ccc3c(c2)nc(C)n3C)cc(OC)c1OC | 30* | 20 | -92 | nt | nt | nt | 19
COc1ccc(-c2cc(C3CCN(c4cc(Cl)nc(N)n4)CC3)[nH]n2)cc1 | 5 | -17 | 39 | 2 | -4 | -5 | nt
O=C(NNc1c2ccccc2nc2ccccc12)c1ccccc1O | 7 | -3 | -93 | 3 | 1 | 0 | nt
COc1ccc(C(=O)NC2CCCc3c2cnn3-c2cccc(C)c2C)o1 (configuration not stated) | -2 | 20 | 21 | nt | nt | nt | nt
CCCCCOc1ccc(Br)cc1/C(C)=N/NC1=NCCN1 | 83* | 38 | 88* | 73* | 94* | 78* | 60*
Cn1c(NCc2ccccc2Cl)nc2ccccc21 | nt | nt | -164 | nt | nt | nt | nt
COc1cc(C(=O)Nc2ccccn2)cc(OC)c1OC | -1 | -21 | -3 | 3 | -8 | -1 | nt
COc1cc2ncnc(Nc3ccc4c(c3)OCO4)c2cc1OC | 27* | -34 | -14 | nt | nt | nt | 58*
CC1=NN(C(N)=S)C(=O)C1N=Nc1ccc([N+](=O)[O-])cc1 (configuration not stated) | 0 | -69 | -41 | nt | nt | nt | nt
O=C(NCc1ccc2c(c1)OCO2)c1nc(S(=O)(=O)Cc2ccccc2)ncc1Cl | 24* | 7 | 36 | nt | nt | nt | 15
SMILES | IEC-6 tox | KLF5 inh | aSyn 5UTR inh | BaF3 tox | APP transl inh | Ba/F3 V617F tox | IEC-6 cytotox cf
COc1nc(Cl)cn(-c2ccc(C)cc2)c1=O | 0 | 2 | -13 | 8 | 7 | 5 | nt
CCOc1ccc(-n2c(C)cc(/C=N/NC(=O)C(N)=O)c2C)cc1 | -2 | -4 | 16 | 6 | 6 | 0 | nt
CNc1nc2cc([N+](=O)[O-])c([N+](=O)[O-])cc2nc1NC | 40* | -32 | 9 | 69* | -18 | 75* | 34*
Cc1ccc(/C=C/c2ccc(N(C)C)cc2)[n+](C)c1 | 32* | -7 | 19 | nt | nt | nt | 26*
Cc1ccccc1NC(=O)CSc1nc2scc(C)c2c(=O)[nH]1 | 37* | -16 | -8 | nt | nt | nt | 21
Cc1cccc(C(=O)Nc2cccc3cccnc23)c1 | 8 | -94 | -56 | nt | nt | nt | nt
COc1cc(OC)cc(C(=O)Nc2nnc(Cc3ccc(OC)c(OC)c3)s2)c1 | 6 | -33 | 10 | 9 | 12 | -2 | nt
COc1cc(NC(=O)C2CCN(S(=O)(=O)c3ccc4[nH]c(=O)oc4c3)CC2)cc(OC)c1 | 5 | -6 | -15 | nt | nt | nt | nt
CCOc1ccc(S(=O)(=O)NCc2cccnc2)cc1NC(=O)c1ccccc1F | 33* | 26 | -43 | nt | nt | nt | 7
CCOC(=O)c1[nH]c(C)c(C(=O)Nc2cc(OC)ccc2OC)c1C | 86* | 60 | 36 | 75* | 91* | 75* | 61*
CC(=O)Nc1ccccc1P(=O)(c1ccccc1)c1ccccc1OC(C)=O (configuration not stated) | 1 | -17 | 6 | -5 | nt | -1 | nt
Cc1c(NC(=O)Nc2cccc(C(F)(F)F)c2)c(=O)n(-c2ccccc2)n1C | 4 | -12 | -11 | nt | nt | nt | nt
Cc1ccc(NC(=O)CCc2c[nH]c3ccccc23)nc1 | 70* | 51 | 2 | nt | nt | nt | 42*
COc1ccc(N2CCN(CCCNC(=O)Cn3c(=O)c4cccn4c4ccccc43)CC2)cc1 | -4 | 0 | 2 | nt | nt | nt | nt
O=C(O)CCNc1ccc(NCCC(=O)O)c2c1C(=O)c1ccccc1C2=O | 24* | -1 | 15 | nt | nt | nt | 10
Cc1ccc(-n2c(SCC(=O)Nc3ccc(N4CCOCC4)cc3)nc3ccccc3c2=O)cc1 | -4 | -11 | 23 | 5 | 0 | 0 | nt
COc1cc(C2c3cc4c(cc3C(OC3OC5COC(c6cccs6)OC5C(O)C3O)C3COC(=O)C23)OCO4)cc(OC)c1O (configuration not stated) | 93* | 41 | 82* | 102* | nt | 98* | 74*
COC(=O)c1cn(C(=O)c2ccc(OC)cc2)c2ccccc12 | 52* | 31 | -147 | nt | nt | nt | 34*
CCc1ccc(C2=Nn3c(nnc3-c3cccs3)SC2)cc1 | 52* | 9 | 12 | 4 | -1 | -2 | 35*
CC1(O)C(=O)C=C2C=C(c3ccc(C#N)cc3)OC=C2C1=O (configuration not stated) | nt | nt | 6 | nt | nt | nt | nt
CC(C)(C)NS(=O)(=O)c1ccc(CCC(=O)NCc2ccccn2)cc1 | 0 | -20 | 18 | nt | nt | nt | nt
CC(C)n1cc(CN2CCC(Oc3ccc(C(=O)N4CCCC4)cc3)CC2)cn1 | 4 | -11 | -5 | nt | nt | nt | nt
